Compound activity as filed in PubChem BioAssay.
Most compounds without a hit are left out; they make up all but 21% or so of the library.
TDP1 cell CPT – DT40-hTDP1 cell growth loss with CPT; chicken DT40 Tdp1-/-;hTDP1 cells + 20 nM CPT, ATP luminescence, 48 h; Potency, µM (titrated, usually from 46.2 µM), for inactives: top-dose activity change, negative = growth inhibition, most hits filed as inhibitors; hit rate 12% among 420,000; AID 686979; further: potency means the concentration at half of the fitted maximal effect; on the % scale 0 is the no-effect control and ±100 the full control effect; nearly all actives have a fitted effect of over 55% in size
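Chicken DT40 Tdp1-/- cells stably complemented with human TDP1 were seeded at 400 cells/well in medium containing 20 nM camptothecin, exposed to pin-transferred compounds, and grown at 37 °C for at least 48 hr. Viability was read as ATP luminescence.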
D3 ag – D3 dopamine receptor (human) agonism. hit rate 0.58% among 410,000. AID 652048. P35462. D3R DiscoveRx beta-arrestin cells, luminescence, 90 min. max activation, %; in the data active means max activation above about 30%; further: 0% is about no effect
Target sequence (P35462 whole entry, looked up): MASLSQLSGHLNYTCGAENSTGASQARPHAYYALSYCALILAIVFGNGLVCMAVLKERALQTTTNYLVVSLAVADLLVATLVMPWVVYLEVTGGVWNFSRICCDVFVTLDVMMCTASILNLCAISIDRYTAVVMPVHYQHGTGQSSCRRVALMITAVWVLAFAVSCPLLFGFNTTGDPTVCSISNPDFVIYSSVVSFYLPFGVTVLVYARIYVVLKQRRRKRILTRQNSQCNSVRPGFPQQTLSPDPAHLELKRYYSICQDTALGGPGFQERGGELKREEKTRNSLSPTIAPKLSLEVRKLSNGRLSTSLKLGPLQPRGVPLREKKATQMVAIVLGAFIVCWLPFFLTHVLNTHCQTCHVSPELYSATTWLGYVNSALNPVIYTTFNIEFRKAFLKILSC
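Agonist mode: compounds and dopamine controls were applied to plated cells for 90 min at 37 degrees C after an overnight attachment at 1500 cells/well. Luminescent read-out followed 30 - 60 minutes at room temperature with DiscoveRx detection reagent.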
TDP1 cell noCPT – qHTS for Inhibitors of human tyrosyl-DNA phosphodiesterase 1 (TDP1): qHTS in cells in absence of CPT. AID 686978, 2013. hit rate 15% among 420,000. Potency, µM (series often up to 46.2 µM), for inactives: top-dose activity change, negative = growth inhibition, actives largely listed as inhibitors. DT40 Tdp1-/- hTDP1 cells, no CPT, ATP luminescence, 48 h; further: potency means the concentration at half of the fitted maximal effect; on the % scale 0 is the no-effect control and ±100 the full control effect; nearly all actives have a fitted effect of over 55% in size
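Luminescent ATP content (CellTiter-Glo) served as the growth readout. Knockout chicken DT40 cells expressing human TDP1 were exposed to compounds without camptothecin for a minimum 48 hr at 37 °C.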
IL-1B inflam inh – inhibitors of inflammasome signaling (IL-1 beta secretion) | hit rate 4.7% among 360,000 | activity change, % at 57.5 µM | THP-1 LPS/ATP IL-1B secretion, AlphaLISA, 16 h; active compounds read low; in the data active means activity change below about -50%; inconclusive means mostly about -30% to -49%; further: on the % scale 0 is the no-effect control and ±100 the full control effect
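THP-1 cells pretreated 1 hr with compounds (up to 57.5 uM final), then stimulated with LPS (250 ng/mL final) plus ATP (1.25 mM final); secreted IL-1B measured by AlphaLISA after 16 hr, decreased signal indicating inhibition.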
DRD3 antagonist – antagonists of human D3 dopamine receptor | D3R cells, DiscoveRx beta-arrestin luminescence, antagonist mode; active compounds read low | max response, negative = inhibition, % | hit rate 2.5% among 360,000; in the data active means max response below about -50%; inconclusive means no clear call, values can overlap the other calls; further: on the % scale 0 is the no-effect control and ±100 the full control effect
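Cells expressing the human receptor were seeded at 1500 cells/well, incubated overnight at 37 degrees C in 5% CO2, then exposed to library compounds with dopamine controls for 90 minutes at 37 degrees C before luminescent detection.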
ClpP mod – qHTS Assay for Activators of ClpP | AID 651965, 2013 | hit rate 1.9% among 340,000 | Potency, µM (doses to about 57.5 µM), without a hit: top-dose activity change, negative = active | ATP-dependent Clp protease proteolytic subunit (Bacillus subtilis (strain 168)), P80244 | purified B. subtilis ClpP, FRET peptide cleavage, 20 min; active means well fitted falling curve with a large enough effect; inconclusive means small, poorly fitted or top-dose-only effect; inactive means no such curve, though single readings can be large or run the other way; further: potency means the concentration at half of the fitted maximal effect; the source files actives as falling curves though it sought activators and does not explain the sign; nearly all actives have a fitted effect of over 65% in size
Target sequence (P80244 whole entry, looked up): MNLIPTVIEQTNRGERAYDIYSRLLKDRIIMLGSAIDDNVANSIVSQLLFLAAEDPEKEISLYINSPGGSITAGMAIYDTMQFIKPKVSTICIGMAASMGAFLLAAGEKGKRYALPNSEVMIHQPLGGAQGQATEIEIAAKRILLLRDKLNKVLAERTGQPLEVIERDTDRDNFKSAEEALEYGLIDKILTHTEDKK
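Buffer: 100 mM Tris/HCl pH8, 100 mM KCl, 0.05% low protease BSA, 2.5% glycerol, 0.01% Tween-20. ClpP 10 microg/mL final; 20 min RT; delta FRET normalized to ADEP and DMSO controls.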
Numbers without * were called inactive; u = inconclusive; x = no result given; [ ] = dose if it differs, or a comment. Unless noted, the call rests on the fitted dose curve; in most records, active means well fitted inhibition curve with a large enough effect; inconclusive means small, poorly fitted or top-dose-only effect; inactive means flat fitted curve, though single readings scatter.

SMILES	TDP1 cell CPT	D3 ag	TDP1 cell noCPT	IL-1B inflam inh	DRD3 antagonist	ClpP mod
COc1cccc(CN2C(=O)NC(C)(C3CCN(Cc4cccc(O)c4)CC3)C2=O)c1OC (centres undefined)	-20.9%	x	-25.7%	x	x	x
COc1ccc(NC(=O)Cc2nnc(SCC(=O)c3ccccc3)n2C)cc1	2.2%	0.3	-22.2%	20.8	-3.9	x
CCn1cc(CN2CCCC(C(=O)Nc3cccc(-c4cc5ccccc5[nH]4)c3)C2)cn1 (centres undefined)	4.0%	-5.8	u	-81.0*	-14.9	x
CCOC(=O)c1ccccc1NC(=O)c1ccccc1NS(C)(=O)=O	u	-4.5	u	15.5	21.5	35.5µM*
CCc1nc2ccc(C(=O)Nc3ccc(OC)c(OC)c3)cn2c1N(C)Cc1ccc(OC)cc1	u	10.3	u	u	48.9	1.8%
COc1ccc(NC(=S)N2CCN(C(=O)C3CCCO3)CC2)cc1 (centres undefined)	0.6%	-14.4	-3.4%	16.6	-21.1	-2.0%
CCc1nc2ccc(C(=O)N(C)CCCN(C)C)cn2c1N(C)Cc1cc2ccccc2s1	u	-2.1	20.6µM*	-9.2	6.8	1.4%
C/C(=C\c1cccs1)C(=O)c1c(C)cc(C)[nH]c1=O	-0.4%	3.6	24.0%	-3.0	16.5	-1.0%
Cc1cc(NCCCn2ccnc2)n2nc(-c3ccc(F)cc3)cc2n1	-18.6%	-15.1	-24.9%	-60.5*	-24.2	-25.1%
Cc1nn2c(NCCCN(C)C)c3c(nc2c1-c1ccccc1)CCCC3	u	-5.7	u	-21.6	-15.4	x
Cc1cc(F)ccc1NC(=O)c1cc(S(=O)(=O)N2CCc3ccccc32)cn1C	u	1.5	25.9µM*	-9.1	9.7	3.1%
CCCCOC(=O)c1ccc(NC(=S)NC(=O)c2c(Cl)cnn2CC)cc1	u	-1.2	u	76.8	-10.9	0.0%
CCCOc1ccccc1NC(=O)/C=C/C(N)=O	1.26µM*	0.9	2.51µM*	-6.2	14.0	1.1%
COc1ccc2c(c1)CCc1cnc(-n3ncc(C(=O)NCCCc4ccncc4)c3C)nc1-2	-2.3%[9.04 µM]	x	18.4µM*	x	x	x
CCOC(=O)C1=C(Cc2ccc(OC)cc2)C(=O)c2ccccc2C1=O	4.61µM*	-35.3	8.2µM*	-81.9*	-71.3*	2.2%
O=c1c2ccccc2nc(-c2ccc(Cl)c(Cl)c2)n1O	6.51µM*	5.0	5.17µM*	26.6	-8.3	1.4%
COC(=O)N/N=C/c1ccc(OS(=O)(=O)c2ccc(C)cc2)c(OC)c1	-19.2%	-21.6	u	-71.7*	-19.1	x
CN1CCN(C(=O)C2=C[C@@H](c3ccccc3)C[C@@H](OCc3ccc(CO)cc3)O2)CC1	-23.4%	-20.0	-25.2%	-26.4	-1.0	0.0%
CNC(=O)CSc1nc2cc(S(=O)(=O)Nc3ccccc3OC)ccc2o1	0.7%	-12.6	-13.7%	30.4	-16.4	x
Cn1ccc2c(OCC(=O)NCc3ccccc3)cccc2c1=O	u	5.3	u	x	x	-23.4%
CCN1CCCC1CNC(=O)C(=O)NC (centres undefined)	-0.2%	0.9	-11.6%	23.5	0.3	0.4%
CN(Cc1ccccc1)C(=O)COc1ccc2ccccc2c1	-26.0%	-8.3	-45.2%	0.0	-12.6	-2.4%
CNC(=O)/C(C#N)=C/c1ccc(-c2nc3ccccc3s2)o1	-3.8%	-3.3	u	x	-15.9	x
O=S(=O)(c1ccc2[nH]c3c(c2c1)CCCC3)N1CCCCC1	u	-7.9	23.1µM*	-0.2	-20.7	-9.7%
Cc1ccc(C)c(Cn2c3ccccc3c3cnn(CC(=O)NC4CCC(C)CC4)c(=O)c32)c1 (centres undefined)	10.3µM*	-9.8	13µM*	x	x	-16.4%
SMILES	TDP1 cell CPT	D3 ag	TDP1 cell noCPT	IL-1B inflam inh	DRD3 antagonist	ClpP mod
Cc1cc(C(=O)N(C)CC(=O)Nc2ccccc2C(F)(F)F)c(C)o1	16.4µM*	4.0	23.1µM*	-28.5	13.4	0.9%
COc1ccc(C(=O)c2nccc3cc(OC)c(OC)cc23)cc1OC	u	4.2	u	65.9	0.0	-11.7%
COc1ccc(C2CC(c3cccs3)=NN2C(=O)c2ccccc2)cc1OC (centres undefined)	0.7%	-2.6	-22.4%	-22.8	10.1	-6.5%
N#CCCNCC1(c2ccccc2)CCCC1	26.7%	4.0	4.9%	7.8	-54.4*	0.1%
CCC(=O)Nc1ccc(S(=O)(=O)N2CCc3ccccc32)cc1	u	5.1	-27.1%	32.9	7.9	-0.8%
CCOc1ccc(Nc2ccc([N+](=O)[O-])c3nonc23)cc1	u	-16.2	23.1µM*	13.2	-67.2*	-0.9%
COc1cccc(C(=O)Nc2nnc(S(=O)(=O)N3CCCC3)s2)c1	u	0.1	2.8%	-8.2	7.8	-2.5%
Cc1ccc(S(=O)(=O)NCc2cc(=O)n(C)c(=O)n2C)cc1C	-24.6%	-2.1	19.6%	15.6	-3.9	-0.5%
O=C(Nc1ccc(-c2cccc(F)c2)cc1)C1CCCN(Cc2ccccn2)C1 (centres undefined)	20.6µM*	-47.1	23.1µM*	u	-27.7	-0.6%
CCNc1ncc2nc(-c3ccc(Cl)cc3)c(=O)n(C[C@H]3CCCO3)c2n1	-5.4%	x	-8.5%	x	x	x
COc1cc(C2c3cc4c(cc3OC(NCc3ccccc3)C2C)OCO4)cc(OC)c1OC (centres undefined)	1.16µM*	-5.4	1.46µM*	15.0	4.9	-0.2%
CCOC(=O)C1CCCN(c2nc3ccccc3nc2C(C#N)C(=O)OC(C)C)C1 (centres undefined)	u	-4.4	u	0.0	0.0	-9.7%
CCOC(=O)C1=C(C)Nc2ncnn2C1c1cccs1 (centres undefined)	-23.1%	-2.7	-9.6%	48.2	-0.8	-3.6%
COc1ccccc1CC(=O)NNC(=O)CN(C)S(=O)(=O)c1ccc(Cl)cc1	-9.4%	9.2	-22.5%	14.5	6.3	1.4%
COC(C[C@@H]1O[C@@H]1[C@H](O)[C@H](C)OCc1ccccc1)OC	-7.0%	-8.7	-1.6%	32.1	-5.9	0.4%
CCCCNCc1cc(Br)c(OCc2cccs2)c(OC)c1	u	-8.0	u	-24.5	-15.1	-1.4%
Cc1cccc(NC(=O)CSc2nc3ccc(NC(=O)COc4ccccc4C)cc3s2)c1	14.6µM*	3.5	16.4µM*	x	x	-1.9%
CCOc1ccccc1NC(=O)Nc1ccc2nc(N3CCN(C)CC3)cc(C)c2c1	u	-12.7	23.1µM*	x	x	11.2µM*
CSc1ccccc1NC(=O)C(C)N(C)CC(=O)N1CCN(Cc2ccccc2)CC1 (centres undefined)	u	-0.3	20.6µM*	2.3	-7.6	u
